Test results as given in PubChem BioAssay (NCATS).
Results filed as inconclusive are left out. A call without a number means that no potency is given here. Active and inactive are the calls of the source. Calls come from the whole dose curve; as a rule, active = well fitted inhibition curve with a large enough effect; inconclusive = small, poorly fitted or top-dose-only effect; inactive = flat fitted curve, though single readings scatter.

What follows are compounds tested against Calcium and integrin-binding protein 1 (Homo sapiens) (UniProt Q99828) (assay: Primary qHTS for Identification of Calcium Integrin Binding Protein 1 (CIB1) Competitor (AID 1508620;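 note: GST tagged CIB1 binding a fluorescein labelled alphaIIb integrin peptide tracer; top concentration of the series differs between compounds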)). Conditions: CIB1-GST / FITC-alphaIIb peptide fluorescence polarization; series mostly up to 57.7 µM.
Outline: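 CIB1-GST (1 uM final) and compound incubated 15 min at room temperature before adding FITC-alphaIIb peptide tracer (100 nM final). Competition for binding read by fluorescence polarization (ex 480, em 540) after another 15 min at room temperature.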

Calcium and integrin-binding protein 1 (Homo sapiens), sequence (Q99828 whole entry, looked up): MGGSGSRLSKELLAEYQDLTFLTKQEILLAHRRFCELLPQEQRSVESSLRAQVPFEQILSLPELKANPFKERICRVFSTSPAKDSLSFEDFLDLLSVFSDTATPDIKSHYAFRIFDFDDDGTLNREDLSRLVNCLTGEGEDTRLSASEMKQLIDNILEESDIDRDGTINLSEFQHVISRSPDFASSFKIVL

SMILES	Potency	activity change, negative = inhibition
CCOC(=O)[C@H](CCc1ccccc1)CC1(C(=O)N[C@H]2CCc3ccccc3N(CC(=O)O)C2=O)CCCC1	inactive	
CC1(C)CC2C3=CCC4C5(C)CCC(OC6OC(CO)C(O)C(OC7OC(CO)C(O)C(OC8OC(CO)C(O)C(OC9OC(COC%10OC(CO)C(O)C(O)C%10O)C(O)C(O)C9O)C8O)C7O)C6O)C(C)(C)C5CCC4(C)C3(C)CCC2(C(=O)O)CC1O (configuration not stated)		1.69% [at 12.4 µM] (inactive)
CN[C@@H]1[C@@H](O)[C@@H](O[C@@H]2[C@@H](O)[C@H](O[C@H]3O[C@H](CN)[C@@H](O)[C@H](O)[C@H]3O)[C@@H](N)C[C@H]2NC(=O)[C@@H](O)CN)OC[C@]1(C)O	inactive	
CNC(=O)O[C@H]1COc2ccc(N3CCN(C4COC4)CC3)cc2[C@@H]1NC(=O)c1ccc(F)cc1	inactive	
COc1cc(/C=C/C(=O)OC2[C@H](O)CC(O)(C(=O)O)C[C@H]2O)ccc1O (some centres not stated)	inactive	
CC(=O)OC1C=C(C(=O)O)C2(CO)CCC(C)C(C)(CCc3ccoc3)C2C1 (configuration not stated)	inactive	
Nc1ncnc2c1ncn2[C@H]1CCCO1	inactive	
